Structures are written as SMILES. The list shows a part of the results. Unmarked numbers belong to inactive results. Calls of active or inactive are those of the source. Rule as the data show it: active = activation above about 21%; inactive = the rest.

The target in the assay is Sphingosine 1-phosphate receptor 1 (Homo sapiens) (UniProt P21453). The assay can be described thus: S1P1 receptor agonists, human, counter-screen for S1P4 agonist project, cell-based (AID 1563).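 Also: 0% = vehicle wells and 100% = reference agonist.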 Particulars: S1P1 agonist cell-based assay, at 4.98 µM, stronger effect = higher value. In general terms: A counterscreen serves to expose hits that act by an unwanted route or on another target.
Sphingosine 1-phosphate receptor 1 (Homo sapiens), sequence (P21453 whole entry, looked up): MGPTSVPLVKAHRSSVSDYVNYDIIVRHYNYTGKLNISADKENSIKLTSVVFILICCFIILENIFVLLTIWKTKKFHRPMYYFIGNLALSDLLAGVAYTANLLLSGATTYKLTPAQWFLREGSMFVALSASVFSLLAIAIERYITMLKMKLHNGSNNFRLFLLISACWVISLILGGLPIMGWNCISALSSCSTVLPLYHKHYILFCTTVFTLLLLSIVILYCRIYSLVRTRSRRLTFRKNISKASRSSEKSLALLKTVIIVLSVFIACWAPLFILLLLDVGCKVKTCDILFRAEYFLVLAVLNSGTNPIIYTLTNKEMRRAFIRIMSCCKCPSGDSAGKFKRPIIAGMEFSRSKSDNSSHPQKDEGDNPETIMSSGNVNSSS
For the molecule `Cc1cc(C)nc(N(C#N)CC(=O)Nc2ccccc2)n1`, the activation was 0.75%. In the case of `O=C(COC(=O)c1cc([N+](=O)[O-])ccc1NCc1ccccc1)NC1CCCCC1` it was -7.16%. In the case of `CCC(=O)/C(=C(/O)c1ccccc1)c1nc2ccccc2[nH]1` it was -4.01%. For `CC(C)C(c1nnnn1C(C)(C)C)N1CCN(Cc2cccnc2)CC1` (configuration not stated), the activation is -9.51%.

Regarding `O=C(CSc1ccc(-c2ccc(F)cc2)nn1)Nc1ccc2c(c1)OCCO2`, the activation was -2.21%. For `CCCCCNC(=O)c1cccnc1SCC(=O)Nc1ccccc1OC` the value was 1.32%; for `CSc1sc(C(=O)NNC(=O)c2ccc(Cl)cc2)c2c1C=CCC2`, 2.26%.

Consider `COc1ccc(C2CC(c3cccs3)=NN2c2ccccc2)cc1` (configuration not stated), for which the activation is 43.8% (active). On to `O=C(CSc1nncn1-c1cccnc1)N1CCOCC1`, for which the activation was 2.75%. For `CNC(=O)c1[nH]cnc1C(=O)N[C@@H](CC(C)C)C(=O)OCc1ccccc1` the value was 11.4%. In the case of `COc1ccc(-n2c(C)cc(C(=O)CN3C(=O)NC4(CCc5ccccc54)C3=O)c2C)cc1` (configuration not stated) it was 1.51%. For `Cc1noc(C)c1COC(=O)COc1ccc(-c2ccccc2)cc1` the value was 0.9%.

Take `COC(=O)[C@@H]1CC[C@H](C)[C@@H](c2ccc(C)cc2)N1C(=O)c1ccc(/C=N/O[C@H](C)c2cn([C@@H]3COC[C@H]3O)nn2)cc1`: the activation was -3.45%.

In the case of `CC(=O)Nc1ccccc1NC(=O)c1cc(C)cc(C)c1`, the activation is -9.63%. `Cc1ccc(NC(=O)Nc2ccccc2)c(Br)c1`: the activation was 5.03%. As for `CC(Oc1ccc(Br)cc1Br)C(=O)NC1CCCC1` (configuration not stated), the activation is -6.64%. In the case of `COC(=O)CNC(=O)C(CCSC)NC(C)=O` (configuration not stated) it was -8.17%; in that of `CCn1c(CNC(=O)c2ccc(OC)c(OC)c2)nnc1SCC(=O)Nc1ccccc1`, 0.73%.

For the molecule `CC(=O)Nc1ccc(SCC(=O)Nc2ccccc2Oc2ccccc2)cc1`, the activation is -3.81%. In the case of `CCC(C)NC(=O)C1c2ccccc2Oc2ccccc21` (configuration not stated) it was 0.8%; in that of `O=[N+]([O-])c1cccc(Nc2c3ccccc3nc3ccccc23)c1`, 11.6%. In the case of `COc1ccccc1CNC(=O)CNC(=O)c1cn(-c2ccccc2OC)c(=O)c2ccccc12` it was -2.71%; in that of `C=CCn1c(SCn2nnc3ccccc3c2=O)nnc1-c1ccc(Cl)cc1`, -1.97%.

On to `COc1ccc(N2C(=O)C(Cc3ccccc3)NC2=S)cc1` (configuration not stated), for which the activation was -2.28%.

With `Cc1cc(C)c(C#N)c(SCC(=O)NN2CC(=O)N(c3ccccc3F)CC2=O)n1`, the activation is -4.8%.

On to `COc1ccc(C2CC(c3cccs3)=NN2c2ccc(F)cc2)cc1OC` (configuration not stated), for which the activation is 16.6%.

Turning to `CCOc1ccc(-c2nnc(-c3ccco3)o2)cc1`, the activation is 2.5%. For `Cc1cc(NC(=O)c2cc(-c3cccs3)on2)nn1Cc1ccc(Cl)cc1` the value was 4.89%; for `O=C(CSc1nnc(Nc2ccccc2)s1)Nc1cccnc1Cl`, -2.54%. `N/C(=N\OC(=O)Cc1ccc([N+](=O)[O-])cc1)c1ccccn1`: the activation is -7.04%. On to `CC1CCCC(NC(=O)COC(=O)[C@@H]2CC(O)CN2S(=O)(=O)c2ccc3c(c2)OCCO3)C1C` (some centres not stated), for which the activation was -5.42%.

On to `O=C(COC(=O)Cc1ccc(F)cc1)Nc1cc(S(=O)(=O)N2CCOCC2)ccc1N1CCCC1`, for which the activation was 5.34%.

Source of the values: PubChem BioAssay AID1563 (The Scripps Research Institute Molecular Screening Center, 2009).
